# Results: the supplement of paper PMC9334596
# Several values for one entry are separate records, joined by “and”; a condition that tells them apart may be missing. Equal values may be shown once. In all, about 5,300 compounds were measured (“PER2::LUC luminescence relative to vehicle control”: median about 0.96, highest 2% from about 1.3 on). The list comes from a sample in which the highest values are over-represented; it also holds similar structures and randomly drawn compounds.
# System: mPer2Luc MEF
# Assay: PER2::LUC luminescence relative to vehicle control (fold of vehicle); higher = higher PER2::LUC reporter signal
# Settings: 10 µM
# Method in brief: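 The value is PER2::LUC luminescence expressed as fold of vehicle control. Mouse embryonic fibroblasts carrying the mPer2Luc reporter were seeded at ~3000 cells per well in 384-well plates and grown in DMEM with 10% FBS at 37 °C and 5% CO2. Compounds from commercial libraries were added at 10 μM 48 h after seeding, and luminescence was read with the ONE-Glo luciferase assay system 24 h and 30 h after treatment, followed by an alamarBlue viability assay.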
Structure (SMILES),PER2::LUC luminescence (time after treatment 24 h),PER2::LUC luminescence (time after treatment 30 h)
COc1ccc(C2=N[C@@H](c3ccc(Cl)cc3)[C@@H](c3ccc(Cl)cc3)N2C(=O)N2CCNC(=O)C2)c(OC(C)C)c1 (racemic),0.971,0.948
O=C(Nc1nc2ccccc2n1CCN1CCOCC1)c1cccc([N+](=O)[O-])c1,1.36,1.18
CC(Oc1ccccc1)C(=O)N[C@@H]1C(=O)N2[C@@H]1SC(C)(C)[C@@H]2C(=O)O (some centres undefined),1.02,0.902
O=C1CCC(c2ccccc2)(C2CCN(Cc3ccccc3)CC2)C(=O)N1 (centres undefined),0.825,0.82
CCCCNc1ccc(C(=O)OCCN(C)C)cc1,1.04,0.965
N#CC[C@H](C1CCCC1)n1cc(-c2ncnc3[nH]ccc23)cn1,0.99,1.13
O=c1c(O)c(-c2ccc(O)c(O)c2)oc2cc(O)cc(O)c12,0.939 and 0.842,0.934 and 1
C[C@]12CC[C@@H]3c4ccc(O)cc4CC[C@H]3[C@@H]1C[C@H](O)[C@@H]2O,1.07,0.987
O=C(/C=C/c1ccc(O)c(O)c1)OCCc1ccccc1,0.173,0.361
C[C@H]1COC2(CCN(c3nc(=O)c4cc(C(F)(F)F)cc([N+](=O)[O-])c4s3)CC2)O1 (racemic),1.32,1.39
O=C(O)c1cccc(CN2C(=O)/C(=C(\c3ccccc3)c3ccc(Cl)cc3)c3ccccc32)c1,1.09,1.03
C/C(=C\C(=O)Nc1ccccc1C(=O)O)c1ccc2ccccc2c1,1.53,1.46
N=C(N)c1ccc(N)cc1,0.971,1.01
CC(C)C[C@H](N)C(=O)N[C@H](C(=O)N[C@H](C(=O)N[C@@H](Cc1ccc(O)cc1)C(=O)N1CCC[C@H]1C(=O)N[C@@H](Cc1c[nH]c2ccccc12)C(=O)N[C@H](C(=O)N[C@@H](CCC(N)=O)C(=O)N[C@@H](CCCN=C(N)N)C(=O)O)[C@@H](C)O)C(C)C)C(C)C,0.942,0.916
Cc1ccccc1-n1c([C@H](C)Nc2nc(N)nc3nc[nH]c23)nc2cccc(C)c2c1=O,0.801,0.66
O=C(O)/C=C/c1ccc(O)c(O)c1/C(=C\c1ccc(O)c(O)c1)C(=O)O,1.15,1.02
O=C(O)c1ccccc1C(=O)Nc1ccc(S(=O)(=O)Nc2nccs2)cc1,0.993,0.892
O=C(O)c1ccc2nc(-c3cc(Cl)cc(Cl)c3)oc2c1,1.42,1.43
O=C(Nc1ccccc1)C12C=C1C(=NO)c1ccccc1O2 (centres undefined),1.08,0.974
COc1cc(C)c2c(=O)cc(-c3ccccc3)oc2c1,1.64,1.76
CNC(=O)c1cc(Oc2ccc(NC(=O)Nc3ccc(Cl)c(C(F)(F)F)c3)c(F)c2)ccn1,0.831 and 0.772,0.697 and 0.731
COc1ccnc(C[S+]([O-])c2nc3cc(OC(F)F)ccc3[nH]2)c1OC (centres undefined),0.944 and 1.32,1.01 and 0.991
Oc1cc(O)cc(/C=C/c2ccc(O)c(O)c2)c1,1.15,1.09
O=C(Nc1ncc([N+](=O)[O-])s1)c1ccccc1O,1.45,1.73
COc1ccc(S(=O)(=O)Nc2ccccc2CN(C)C/C=C/c2ccc(Cl)cc2)cc1,1.02 and 0.909,0.939 and 0.913
CCCCN(CCCC)CCCOC(=O)c1ccc(N)cc1,0.966,0.832
O=c1cc(-c2ccc(O)cc2)oc2ccc(O)cc12,1.72,1.87
